A selection follows.
aSyn UTR act: Activators working through SNCA 5'UTR binding (MLPCN); alpha-synuclein 5'UTR reporter, activators screen; activity score, % (tested at 7.5 µM), hits read low; 7.1% of 300,000 active; AID 1814; in the data active means activity score below about -60%
A number is an active result; n = inactive.

SMILES	aSyn UTR act
CC(=NC1CCCCC1)C1=C(O)c2ccccc2C1=O	-121
CC(=O)c1ccc(NC(=O)Cc2cccs2)cc1	-84
CCOC(=O)C1(Cc2ccccc2Cl)CCN(C(=O)c2cc(C)on2)CC1	-83.5
O=C(Nc1cccc(-c2csc(Nc3ccc(Cl)cc3)n2)c1)c1cccc(C(F)(F)F)c1	-71
O=C(OCc1cccc(F)c1)c1ccc2c(c1)-c1ccccc1C2=O	-68
Cc1cc(-c2nnc(-c3cccc(Cl)c3)o2)no1	-171
CCCCOc1ccc(N=Nc2ccc(N)nc2N)cn1	-300
Cc1cc(C(=O)COC(=O)c2ccc3c(c2)OCO3)c(C)n1Cc1cccs1	-65
Cc1scc(C(=O)N/N=C/c2ccc([N+](=O)[O-])o2)c1C	n
O=C(Nc1ccccc1Cl)c1ccc2nc(N3CCOCC3)sc2c1	-99
Cc1cc2cc(C=C(C#N)C#N)c(Cl)nc2cc1C	-75
O=C(N/N=C/C(Cl)=C\c1ccccc1)c1ccco1	-224
Clc1ccc(-c2cc(CN3CCOCC3)no2)cc1	-148.0
CC(NC(=O)c1ccc([N+](=O)[O-])o1)C12CC3CC(CC(C3)C1)C2 (stereo not drawn)	-168.0
CCc1ccc(NC(=O)C2(C)Cc3ccccc3C(=O)O2)cc1 (stereo not drawn)	-142.0
CCCCCCC(=O)Nc1ccc(Br)cn1	-62
COc1cccc2oc(-c3ccco3)cc(=O)c12	-94.2
COc1cc(OC)cc(C(=O)Nc2ccccc2C(=O)N2CCCC2)c1	-123.1
Cc1scc(C(=O)N/N=C/c2ccco2)c1C	-86
Cc1ccc(C(=O)CN2C(=O)NC3(CCCCCC3)C2=O)c(C)c1	-132
O=C(CN1C(=O)S/C(=C\C=C\c2ccccc2)C1=O)NC1CCS(=O)(=O)C1 (stereo not drawn)	-169
CCn1nnnc1SCC(=O)Nc1nc2ccccc2s1	-86
CCOC(=O)/C(=C\c1cccnc1)C(=O)c1cc(C(C)=O)c(Nc2ccccc2)s1	n
C=CCn1cccc(C(=O)Nc2ccc(OC)cc2)c1=O	-96.6
CCOC(=O)Cc1csc(-n2sc3ccccc3c2=O)n1	-89
SMILES	aSyn UTR act
CNC(=O)c1ccsc1NC(=O)c1sc2ccccc2c1Cl	-168
O=C(Nc1ccc2c(c1)OCCO2)c1ccco1	-68
CCOC(=O)N1CCN(C(=O)CSc2nnc(-c3ccc(C(C)(C)C)cc3)o2)CC1	-73
C/C(=N\Nc1nc2c(s1)CCCC2)c1ccccc1	-178
O=C(Nc1ccc(Cl)c([N+](=O)[O-])c1)c1ccco1	-67.1
O=C(NCCN1CCOCC1)c1noc2c1CCc1ccccc1-2	-104
O=C(Nc1nc2ccccc2[nH]1)c1ccc(Cl)c(S(=O)(=O)N2CCCC2)c1	-148.3
CC1(C)Oc2ccc(NC(=O)c3ccco3)cc2O1	-168
Oc1c(CN2CCOCC2)cc(COCc2ccccc2)c2cccnc12	n
COc1ccccc1-c1nnc2sc(-c3cc4ccccc4o3)nn12	n
CC(C)(C)C(=O)c1sc(Nc2ccccc2)nc1N	-180
CCOc1cccc2c1OC(c1cc(OC)c(OC)c(OC)c1)N1N=C(c3ccc(C)o3)CC21 (stereo not drawn)	-219
Cc1[nH]c2ccccc2c1C(=O)/C=C\c1ccccc1Cl	-314
C=CCn1c(=O)c(C(=O)Nc2ccc(C)cc2)c(O)c2ccccc21	-76.2
Cc1cc(C)c2c(N)c(C(=O)N/N=C/c3ccccc3)sc2n1	-107.8
CCC1(C)Cc2c(sc3nc(SC)n(Cc4ccccc4)c(=O)c23)CO1 (stereo not drawn)	-117.6
COc1ccc(C)cc1NC(=O)CSc1nnc(-c2ccc(C)cc2)o1	-109
O=C(/C=C/Nc1ccc(F)c(Cl)c1)c1ccccc1	-211
O=c1[nH]cnc2cc(-c3ccccc3)sc12	-94.5
COc1cc(SC)ccc1C(=O)Nc1ccc(Cl)cn1	n
CCCc1cc(=O)n2[nH]c(-c3ccc(C)cc3)cc2n1	-129
O=C(CC(Nc1ccccc1Cl)C(=O)O)c1ccccc1 (stereo not drawn)	-93.7
COc1cc(OC)cc(C(=O)Nc2ccc(NC(=O)c3ccco3)c(C)c2)c1	-123
Cc1cccc(NC(=O)Nc2ccc(C)c(C)c2)n1	-120
Cc1cc2c([nH]c3ccccc32)c2c1OC(C)(C)C=C2	-204
SMILES	aSyn UTR act
COc1ccc(Nc2nc(CC(C)=O)ns2)cc1	-109
C=CCn1cccc(C(=O)Nc2ccc(C)c(C)c2)c1=O	-124.3
O=C(O)CCCN1C(=O)/C(=C\C(Cl)=C\c2ccccc2)SC1=S	-224.7
O=C(c1cc2cc(Cl)ccc2[nH]1)N1CCCCC1	-85
O=C(Nc1ccc(F)c([N+](=O)[O-])c1)c1ccc2c(c1)OCCO2	-137.6
Cc1cccc(NC(=O)c2ccc(Cl)c(S(=O)(=O)N3CCCC3)c2)n1	-68.0
O=C(c1ccc(Cl)cc1)N1CCCCC(Sc2nnc(-c3ccc4c(c3)OCO4)o2)C1=O (stereo not drawn)	n
CCOC(=O)c1c(C)[nH]c(C(=O)OCCOc2ccccc2C)c1C	-132.3
CCn1c2ccccc2c2cc(NC(=O)CSc3nnc(-c4ccccc4)o3)ccc21	-155
O=C(NCc1cccnc1)/C(=C\c1ccc(-c2ccc(Cl)c(Cl)c2)o1)S(=O)(=O)c1ccccc1	-332
Cc1cccc(C)c1OCc1cc(C(=O)NC2CCC2)no1	-66
COc1ccccc1NC(=O)Nc1ccc(F)c(F)c1	-66
CC(C)N1C(=O)CN(C2CCCCCC2)C(=O)C1c1ccccc1F (stereo not drawn)	-140
COc1ccccc1OCCSc1nnnn1C1CCCCC1	-81
CCOC(=O)C(CC)(CC)C(=O)/C=C/c1ccc(Br)cc1	-92
COc1ccccc1-n1cnc2cc(NCc3cccs3)ccc21	n
O=C(Cc1ccc(Cl)cc1)Nc1ccc(Br)cn1	-66.0
O=C(/C=C/c1ccco1)Nc1ccc(C(=O)N2CCOCC2)cc1	-75
O=C(COC(=O)c1ccccc1Cl)NCCC1=CCCCC1	-79.4
COc1cccc(NS(=O)(=O)NC(=O)c2cn(C)c3ccccc23)c1	-69.0
N/C(=N\OC(=O)c1ccc(Cl)cc1)c1ccn[nH]1	-76.8
CC1(C)Cc2c(sc3nc(-c4cc5ccccc5o4)n(N)c(=O)c23)CO1	-203
CC(C)(C)c1ccc(/C=C/C(=O)N2CCOCC2)cc1	-147
Cc1ccc2nc(-c3ccc(SCC(=O)Nc4nc(C)cs4)nc3)[nH]c2c1	-246.5
Cc1cc(C(=O)CSc2nnnn2C)c(C)n1C1CC1	-69
SMILES	aSyn UTR act
COc1cccc(C(=O)Nc2nnc(C3CCCO3)s2)c1 (stereo not drawn)	-99
O=C(N/N=C/c1cn(Cc2ccccc2)c2ccccc12)c1cc(O)cc(O)c1	n
O=C(c1ccc2oc(CCCc3ccccc3)nc2c1)N1CCCCC1CO (stereo not drawn)	-87
COc1ccc(C(=O)/C=C/Nc2cc(C)on2)c(OC)c1	-72.3
CCC(=O)Nc1cccc(C(=O)/C=C/c2cc(Br)ccc2OC)c1	-125.2
CCc1ccc(NC(=O)c2cnc3scc(C)n3c2=O)cc1	-246.7
Cc1sc(NC(=O)c2cccs2)nc1-c1ccccc1	-199
COC(=O)c1ccc(NC(=O)CSc2ccccc2)cc1	-129
COc1cccc(OCc2cc(C(=O)NC(C)c3cnn(C)c3C)no2)c1 (stereo not drawn)	-77.4
Cc1ccc(Nc2nc(CSc3nnc(-c4ccccc4)n3C)cs2)cc1	-68
O=C(NCc1ccc(F)cc1)c1c2c(nc3ccccc13)CCC2	-71

Screening results as filed in PubChem BioAssay.
